PubChem BioAssay (NCATS)
Records with an inconclusive call do not appear. Entries that show only a call come without a potency. Activity calls are given as the source filed them. Unless noted, calls follow the shape of the dose curve; as a rule, active = well fitted curve in the direction sought with a large enough effect; inconclusive = small, poorly fitted or top-dose-only effect, or another doubt; inactive = no such curve, though single readings can be large; an effect the other way counts as inactive or inconclusive.

Columns and labels:
[1] = biological target: Calcium and integrin-binding protein 1 (Homo sapiens) (UniProt Q99828); test: Primary qHTS for Identification of Calcium Integrin Binding Protein 1 (CIB1) Competitor (AID 1508620);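 also: GST tagged CIB1 binding a fluorescein labelled alphaIIb integrin peptide tracer; top concentration of the series differs between compounds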
Outline: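 Fluorescence polarization competition: CIB1-GST (1 uM final) preincubated with compound 15 min at room temperature, then FITC-labeled alphaIIb peptide (100 nM final) added for another 15 min. Polarization read at Ex 480/Em 540.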

[2] = qHTS to identify inhibitors of the type 1 interferon - major histocompatibility complex class I in skeletal muscle: primary screen against the NCATS Mechanism Interrogation Plate v5.0 (MIPE) Libary (AID 1347411); also: nearly all actives have a fitted effect of over 65% in size; also: potency is read from the fitted curve at half-maximal effect
Outline: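 Immortalized human myoblasts (C25cl48) with HiBit knocked into endogenous HLA-B*08:01 were stimulated with 4 ng/ml IFN-beta and given compounds in 11-point 1:3 titration from 46 uM. After 24 h at 37 C, lytic HiBiT luminescence was read.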

[3] = qHTS to identify inhibitors of the type 1 interferon - major histocompatibility complex class I in skeletal muscle: primary screen against the NCATS LOPAC collection (AID 1347405);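 also: lytic HiBiT luminescence reporting HLA-B protein level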
Outline: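 CRISPR-engineered immortalized human myoblasts (C25cl48) with HiBiT fused to endogenous HLA-B*08:01, stimulated with 4 ng/ml IFN-beta. LOPAC compounds tested as a 7-point 1:4.3 titration (top 46 uM final), 24 h at 37 C; lytic HiBiT luminescence read.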

[4] = qHTS to identify inhibitors of the type 1 interferon - major histocompatibility complex class I in skeletal muscle: primary screen against the NCATS Pharmaceutical Collection (AID 1347407);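 also: luminescence of HiBiT knocked into endogenous HLA-B as interferon-induced MHC class I level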
Outline: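 A qHTS format is used: 8-point, 1:5 compound series with 46 uM top final concentration, applied alongside 4 ng/ml IFN-beta to HLA-B*08:01-HiBiT knock-in myoblasts. Luminescence is measured after 24 h treatment.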

[5] = qHTS for inhibitors of adenylyl cyclases using a fission yeast platform: a pilot screen against the NCATS LOPAC library (AID 1347410)
Outline: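 Inhibition of GNAS-stimulated AC9 activity in S. pombe was inferred from derepression of a PKA-repressed fbp1-GFP reporter, measured as cytometric fluorescence after 18 h at 30C with compounds at up to 57 µM.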

[6] = biological target: Protein phosphatase 1D (Homo sapiens) (UniProt O15297); test: RapidFire Mass Spectrometry qHTS Assay for Modulators of WT P53-Induced Phosphatase 1 (WIP1) (AID 1347424);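 also: amount of dephosphorylated VEPPL-S-QETFS peptide product formed by WIP1; series mostly up to about 63 µM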
Outline: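 WIP1 (10 nM final) was preincubated 1 h at room temperature with compounds in Tris-HCl pH 7.5, 30 mM MgCl2, TCEP, EGTA, BSA; 2 uM VEPPL-pS-QETFS phosphopeptide was added for 5 min, quenched with formic acid, and dephosphorylated product quantified by RapidFire MS.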

[7] = biological target: Protein phosphatase 1D (Homo sapiens) (UniProt O15297); test: Rhodamine-PBP qHTS Assay for Modulators of WT P53-Induced Phosphatase 1 (WIP1) (AID 1347425)
Outline: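 5 nM WIP1 + 10 uM Rh-PBP, 50 mM Tris pH 7.5, 30 mM MgCl2, 1 mM TCEP, 0.1 mM EGTA, BSA; cpds pinned, 1 hr RT; + 10 uM phosphopeptide; fluorescence 1-min reads x 11 min; delta = f1 - f0.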

[8] = Validation qHTS assay for inhibitors of Activation Induced Cytidine Deaminase (AID): UDG Counterscreen signal (AID 1347427)
Outline: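 Counterscreen read of UDG activity (2 U/mL, 4/3x) in the FRET deamination format with AID (1 uM, 4/3x), DJC20/DJC23 substrates (250 nM, 4x), 4 h at room temperature. NaOH stop, fluorescence at 560 ex/665 em.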

[9] = biological target: Single-stranded DNA cytosine deaminase (Homo sapiens) (UniProt Q9GZX7); test: Validation qHTS assay for inhibitors of Activation Induced Cytidine Deaminase (AID): AID signal (AID 1347429)
Outline: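 FRET deamination assay: 1 uM AID (4/3x stock) with UDG, compound up to 114 uM, then 250 nM DJC20/DJC23 substrate (4x stock) for 4 hr at room temperature. NaOH added, 30 min; fluorescence read 540/590 nm.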

[10] = Primary qHTS for small molecule stabilizers of the endoplasmic reticulum resident proteome: Secreted ER Calcium Modulated Protein (SERCaMP) assay (AID 1508630)
Outline: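 GLuc-SERCaMP-expressing SH-SY5Y cells, pretreated 16 h with compound, are challenged with thapsigargin to empty ER calcium stores; after 4 h, coelenterazine is added directly to the medium and luminescence is imaged.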

[11] = biological target: Calcium and integrin-binding protein 1 (Homo sapiens) (UniProt Q99828); test: Confirmatory qHTS for Identification of Calcium Integrin Binding Protein 1 (CIB1) Competitor (AID 1508617); also: potency is read from the fitted curve at half-maximal effect; nearly all actives have a fitted effect of over 65% in size
Outline: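 Confirmatory qHTS measures displacement of a FITC-alphaIIb peptide (100 nM) from CIB1-GST (1 uM) by fluorescence polarization. Calcium-containing HEPES buffer, pH 7.4; two 15 min room-temperature incubations.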

[12] = Primary qHTS for inhibitors of La Crosse Virus (LACV) - induced cell death in SH-SY5Y cells (AID 1508616);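 also: top concentration of the series differs between compounds; higher means more rescue of cells from virus-induced death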
Outline: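 SH-SY5Y cells (6000/well) plated 24 h, then given compounds by pin transfer and LACV at 0.01 MOI for 6 days at 37C. Viability measured by ATPLite luminescence, normalized to infected DMSO and uninfected DMSO.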

[13] = A High-Content qHTS Against Drug Library for the Identification of Small Molecules that Inhibit DYT1 Early Onset Primary Dystonia-Associated Cell Pathology (AID 1645839; calls by dose curve; also: series mostly up to about 46 µM)
Outline: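 Readout: %pathology, the punctate EGFP-TorsinA distribution from imaging, as the primary channel and cell count as the toxicity counterscreen. HEK293 Flp-In cells expressing delE TorsinA were induced with tetracycline and treated with compound for 48 h.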

Calcium and integrin-binding protein 1 (Homo sapiens), sequence (Q99828 whole entry, looked up): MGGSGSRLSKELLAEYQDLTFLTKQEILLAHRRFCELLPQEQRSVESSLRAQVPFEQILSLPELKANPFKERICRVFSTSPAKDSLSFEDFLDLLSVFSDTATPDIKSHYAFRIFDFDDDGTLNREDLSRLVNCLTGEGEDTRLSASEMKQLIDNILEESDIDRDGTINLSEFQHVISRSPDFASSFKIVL
Protein phosphatase 1D (Homo sapiens), sequence (O15297 whole entry, looked up): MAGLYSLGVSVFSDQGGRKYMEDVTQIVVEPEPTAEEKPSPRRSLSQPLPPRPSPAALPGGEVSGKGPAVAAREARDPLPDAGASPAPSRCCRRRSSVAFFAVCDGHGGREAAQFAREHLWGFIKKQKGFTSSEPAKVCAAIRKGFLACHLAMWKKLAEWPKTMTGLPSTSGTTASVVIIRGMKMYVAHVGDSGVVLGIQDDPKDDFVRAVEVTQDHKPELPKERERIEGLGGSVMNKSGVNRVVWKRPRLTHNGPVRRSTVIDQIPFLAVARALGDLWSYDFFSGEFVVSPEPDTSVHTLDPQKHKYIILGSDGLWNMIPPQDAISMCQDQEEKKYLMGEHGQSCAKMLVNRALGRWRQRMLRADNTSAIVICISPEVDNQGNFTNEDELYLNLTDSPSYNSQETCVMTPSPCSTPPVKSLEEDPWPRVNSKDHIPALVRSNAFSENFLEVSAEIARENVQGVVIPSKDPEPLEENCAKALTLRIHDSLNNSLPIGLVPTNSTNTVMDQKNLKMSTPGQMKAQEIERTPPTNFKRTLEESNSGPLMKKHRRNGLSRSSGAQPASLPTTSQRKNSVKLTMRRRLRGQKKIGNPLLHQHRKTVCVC
Single-stranded DNA cytosine deaminase (Homo sapiens), sequence (Q9GZX7 whole entry, looked up): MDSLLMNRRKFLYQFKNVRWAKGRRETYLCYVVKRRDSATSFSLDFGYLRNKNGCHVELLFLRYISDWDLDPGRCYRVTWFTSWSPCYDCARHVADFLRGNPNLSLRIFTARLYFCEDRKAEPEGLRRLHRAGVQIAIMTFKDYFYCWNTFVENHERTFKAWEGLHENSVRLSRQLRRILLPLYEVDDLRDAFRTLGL

SMILES: COc1cc(C)c(C(=O)O[C@H]2[C@@H](O)[C@H](n3ccc(=O)[nH]c3=O)O[C@@H]2CO)c(OC)c1
- Potency [1]: inactive

SMILES: CCCCN(CCCC)C(=O)CN1C[C@H](c2ccc3c(c2)OCO3)[C@@H](C(=O)O)[C@@H]1c1ccc(OC)cc1
- Potency [2]: inactive
- Potency [1]: inactive

SMILES: CC(C)N(C[C@H]1O[C@@H](n2cnc3c(N)ncnc32)[C@H](O)[C@@H]1O)C1CC(CCc2nc3ccc(C(C)(C)C)cc3[nH]2)C1 (some centres undefined)
- Potency [2]: inactive
- Potency [1]: inactive

SMILES: O=C(O)CCc1cccc(O[C@@H]2O[C@H](CO)[C@@H](O)[C@H](O)[C@H]2O)c1O
- Potency [1]: inactive

SMILES: CC(CCC1C(C(=O)O)=CC(=O)CC1(C)C)O[C@@H]1O[C@H](CO)[C@@H](O)[C@H](O)[C@H]1O (some centres undefined)
- Potency [1]: inactive

SMILES: COc1cc2c(cc1O)CCN[C@]21CS[C@@H]2c3c(OC(C)=O)c(C)c4c(c3[C@H](COC1=O)N1[C@@H]2[C@H]2c3c(cc(C)c(OC)c3O)C[C@@H]([C@@H]1O)N2C)OCO4
- Potency [2]: 0.0848 µM (active)

SMILES: CN1Cc2c(N)cccc2C(c2ccccc2)C1 (centres undefined)
- outcome [3]: inactive
- outcome [4]: inactive
- outcome [5]: inactive
- outcome [6]: inactive
- outcome [7]: inactive
- outcome [8]: inactive
- outcome [9]: inactive
- Potency [1]: inactive
- outcome [10]: inactive

SMILES: COC1CCCC/C(C)=C/C2C=C(C)C(C)C3C(CC(C)C)NC(=O)C23C(=O)C1 (centres undefined)
- Potency [1]: inactive

SMILES: O=C(NCc1ccc(OC(F)(F)F)cc1)C1c2ccccc2C(=O)N1C1CCOCC1 (centres undefined)
- Potency [1]: inactive

SMILES: CCOc1cc2ncc(C#N)c(Nc3ccc(OCc4ccccn4)c(Cl)c3)c2cc1NC(=O)/C=C/CN(C)C
- Potency [2]: 4.66 µM (active)
- Potency [1]: inactive

SMILES: OC[C@H]1O[C@@H](Oc2ccc(O)c3cccc(O)c23)[C@H](O)[C@@H](O)[C@@H]1O
- Potency [11]: 11.2 µM (active)

SMILES: CC/C=C/CC1=C(CCCCCCCC(=O)O)CCC1=O
- Potency [1]: inactive

SMILES: CC(=O)OC(C)OC(=O)C(C)c1ccc(-c2ccccc2)c(F)c1 (centres undefined)
- outcome [4]: inactive
- outcome [6]: inactive
- outcome [7]: inactive
- outcome [12]: inactive
- Potency [1]: inactive
- outcome [13]: inactive
